# Pol iota inh – qHTS for Inhibitors of Polymerase Iota. DNA polymerase iota (Homo sapiens), Q9UNA4. Pol iota fluorescent replication assay, 10 min. Potency, µM (titrated, usually from 115 µM), most hits filed as inhibitors. 1% of 390,000 active. AID 588590, 2011
#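 Pol iota at 10 nM preincubated 15 min with compounds at room temperature; reaction started with fluorescent substrate, 50 nM final. Fluorescence read kinetically at 0 and 10 min; buffer-only wells as negative control.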
# Pol beta inh – qHTS Assay for Inhibitors of DNA Polymerase Beta; Potency, µM (series often up to 114 µM), most hits filed as inhibitors; P06746; 1.3% of 340,000 active; Pol beta primer extension/strand displacement, fluorescence kinetic; AID 485314, 2010
#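 Values derive from four-parameter Hill fits of normalized kinetic data: reads at 0 and 10 min following addition of 50 nM substrate to 10 nM Pol beta preincubated 15 min with compound.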
# GLS inhibitor – qHTS for Inhibitors of Glutaminase (GLS) | Glutaminase kidney isoform, mitochondrial (Homo sapiens), O94925 | GLS enzymatic activity, qHTS titration | Potency, µM (highest dose often 45.5 µM), actives largely listed as inhibitors | 0.21% of 410,000 active | AID 624170, 2012
#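 Enzyme dispensed in phosphate buffer (45 mM, pH 8.2, 0.02% Tween-20), compounds pinned in, then 1 mM L-glutamine solution and the glutamate oxidase–HRP–Amplex Red mix added; fluorescence read immediately and again after 30 min at room temperature.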
# POLH inh – qHTS for Inhibitors of Polymerase Eta; DNA polymerase eta (Homo sapiens), Q9Y253; AID 588591, 2011; recombinant Pol eta, fluorescent DNA replication assay; Potency, µM (doses to about 114 µM), usual class: inhibitors; 1.2% of 390,000 active
#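 Pol eta (10 nM) was preincubated with compounds for 15 min at room temperature, after which fluorescent replication substrate (50 nM final) was added to start the reaction. Fluorescence was read kinetically at 0 and 10 min.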
# POLK inh – qHTS for Inhibitors of Polymerase Kappa; Potency, µM (doses to about 107 µM), actives largely listed as inhibitors; DNA polymerase kappa (Homo sapiens), Q9UBT6; purified Pol kappa, fluorescent DNA synthesis assay, 10 min; 0.53% of 400,000 active
#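 Kinetic fluorescence screen: compound preincubated 15 min RT with 10 nM enzyme; 50 nM substrate (final) initiates; reads at 0/10 min.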
# GCN5L2 inh – qHTS Assay for Inhibitors of GCN5L2 | Potency, µM (doses to about 58.9 µM), usual class: inhibitors | 0.21% of 390,000 active | GCN5L2 HAT assay, ThioGlo1 CoA-SH fluorescence
# Target sequence (Q92830 whole entry, looked up): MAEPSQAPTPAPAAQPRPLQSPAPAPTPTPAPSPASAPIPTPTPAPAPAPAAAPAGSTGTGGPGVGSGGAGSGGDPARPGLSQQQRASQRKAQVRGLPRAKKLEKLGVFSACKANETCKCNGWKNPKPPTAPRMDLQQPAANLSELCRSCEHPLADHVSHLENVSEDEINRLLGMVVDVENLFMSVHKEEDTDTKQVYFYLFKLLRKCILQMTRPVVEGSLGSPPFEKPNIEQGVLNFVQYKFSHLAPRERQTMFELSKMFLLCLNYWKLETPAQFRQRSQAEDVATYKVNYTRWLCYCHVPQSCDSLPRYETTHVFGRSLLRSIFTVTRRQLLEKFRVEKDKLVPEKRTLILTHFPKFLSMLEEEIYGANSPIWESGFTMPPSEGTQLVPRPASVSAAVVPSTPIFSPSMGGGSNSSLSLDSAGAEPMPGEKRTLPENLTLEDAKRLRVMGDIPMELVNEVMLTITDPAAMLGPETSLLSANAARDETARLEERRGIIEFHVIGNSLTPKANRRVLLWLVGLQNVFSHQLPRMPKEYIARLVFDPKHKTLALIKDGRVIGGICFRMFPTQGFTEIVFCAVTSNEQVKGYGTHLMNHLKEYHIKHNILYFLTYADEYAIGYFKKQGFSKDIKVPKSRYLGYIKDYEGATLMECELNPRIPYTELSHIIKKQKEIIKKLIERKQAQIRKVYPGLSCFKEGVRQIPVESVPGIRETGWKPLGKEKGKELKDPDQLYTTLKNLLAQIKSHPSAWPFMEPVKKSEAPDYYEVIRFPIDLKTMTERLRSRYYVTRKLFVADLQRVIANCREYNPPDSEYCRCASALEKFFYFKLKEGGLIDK
#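 ThioGlo1-coupled HAT assay: 20nM GCN5L2, 70uM acetyl-CoA, 75uM H3(1-25) peptide, pH 7.5. Fluorescence read at 340/540nm at start and after 20 min at room temperature.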
# Hits are given with their value; – = inactive; ? = inconclusive; · = no result given; [ ] = remark or other dose. In the library only some 2.4% were active in any assay of this set; here they are far more common. The call rests on the fitted dose curve; in most records, active means well fitted inhibition curve with a large enough effect; inconclusive means small, poorly fitted or top-dose-only effect, or another doubt; inactive means no such curve, though single readings can be large or run the other way.
SMILES,Pol iota inh,Pol beta inh,GLS inhibitor,POLH inh,POLK inh,GCN5L2 inh
CCN(Cc1ccccc1)c1ccc(/C=C/c2nccc3ccccc23)cc1,–,·,·,·,–,·
Cc1cccc(C(=O)OCC(=O)NCc2ccco2)c1,79µM,·,–,16µM,?,–
COc1ccc(CNC(=O)Cn2nc(-c3ccc4c(c3)OCCO4)ccc2=O)cc1,63µM,–,–,–,–,–
COc1ccc(OCC(=O)Nc2nc3ccc(NC(C)=O)cc3s2)cc1,–,22µM,–,?,–,–
COC(=O)c1ccc(NC(=O)CSc2cn(CC(=O)N3CCCCCC3)c3ccccc23)cc1,–,–,–,–,–,–
COC(=O)/C=C/c1ccc2c(c1)S(=O)(=O)N(C1CCCC1)[C@H]2CC(=O)OC,–,·,·,·,–,·
CC(C)(C)C1=CC(=Nc2ccccc2N)C=C(C(C)(C)C)C1=O,–,–,–,–,–,–
CC(=O)Nc1ccc(S(=O)(=O)Nc2cc(C)on2)cc1,·,·,–,·,·,·
CCC1=C(c2ccc(C)cc2)S(=O)(=O)N=C1N1CCC(C(=O)NCCc2ccc(Cl)cc2)CC1,–,–,–,–,–,–
CC(C)c1ccc(NC(=O)COC(=O)CC2CCCC2)cc1,–,·,–,–,–,–
COc1ccccc1C(=O)Nc1ccnn1C1CCN(Cc2cnc(N(C)C)s2)CC1,–,89µM,–,–,–,–
O=C(O)Cn1cc(/C=C/[N+](=O)[O-])c2ccccc21,28.2µM,–,–,44.7µM,–,–
O=c1cc(-c2ccccc2)oc2cc(O[C@@H]3O[C@H](CO)[C@@H](O)[C@H](O)[C@H]3O)c(O)c(O)c12,·,·,·,·,10µM,·
C=CCSc1nnc2nc3c(nn12)c1cc(C)ccc1n3CC=C,?,25.1µM,–,?,–,–
O=C(Nc1ccccc1)c1nc[nH]c1C(=O)NCCN(CCNC(=O)c1[nH]cnc1C(=O)Nc1ccccc1)CCNC(=O)c1[nH]cnc1C(=O)Nc1ccccc1,79.4µM,·,–,–,–,–
O=C(N/N=C/c1cc([N+](=O)[O-])ccc1Cl)c1ccc2nc[nH]c2c1,–,–,–,?,–,–
Nc1nc(SCC(=O)N2N=C3/C(=C/c4ccco4)CCCC3C2c2ccco2)n[nH]1 (stereo unspecified),45µM,–,–,?,–,–
C#CCOCCOCCOCCNc1nc(N2CCN(C(=O)CCCCCCCCCCNC(=O)Cn3cc(C[C@@H](C)O)nn3)CC2)nc(N2CCN(C(=O)CCCCCCCCCCNC(=O)[C@@H]([C@H](C)CC)n3cc(CCCCCN)nn3)CC2)n1,?,·,?,89µM,–,–
Cc1ccc(Nc2nc(N)nc(N)c2S(=O)(=O)c2ccccc2)cc1,–,–,–,–,–,–
C=CCn1c(SCC(=O)Nc2ccc(-c3nc4ccc(C)cc4s3)cc2)nnc1-c1ccncc1,–,?,–,–,–,–
Cn1c(=O)c2c(-c3ccc(Cl)cc3)n(Cc3ccc(Cl)cc3)cc2n(C)c1=O,?,?,–,–,–,–
CC(C)CCNC(=O)c1ccc(Cn2c(=O)c3cccn3c3cccnc32)cc1,–,–,–,–,–,–
CC(C)Cn1c(SCc2nnc(-c3cccs3)o2)nc(O)cc1=O,25µM,–,–,?,–,–
O=S(=O)(Nc1c(Br)cc(Br)c2cccnc12)C1CC1,13µM,·,·,·,–,·
COc1cc(NC(=O)Cn2c(=O)n(Cc3ccccc3OC)c(=O)c3cccnc32)cc(OC)c1,?,–,–,–,?,–
SMILES,Pol iota inh,Pol beta inh,GLS inhibitor,POLH inh,POLK inh,GCN5L2 inh
Cc1ccc(C(=O)OCC(=O)NCc2ccco2)cc1,–,–,–,?,–,–
COc1cc(/C=C2\C(=N)N3N=C(C)SC3=NC2=O)cc(Cl)c1OCCOc1ccc(NC(C)=O)cc1,?,–,–,89µM,–,–
Cn1nnnc1SCC1=C(C(=O)O)N2C(=O)[C@@H](NC(=O)[C@H](OC=O)c3ccccc3)[C@H]2SC1,·,·,22.4µM,·,·,·
Cn1cc(/C=C/c2ccc3ccccc3n2)c2ccccc21,–,·,·,·,–,·
COCCCN1C(=O)C2C(C(=O)Nc3cc(C)cc(C)c3)C3C=CC2(O3)C1C(=O)NC1CCCCC1 (stereo unspecified),13µM,–,–,22µM,–,–
COc1ccccc1/C=C/c1cncc(/C=C/c2ccccc2OC)c1,–,·,·,·,–,·
COc1cc2c(NC3CCN(C)CC3)nc(N3CCCN(C)CC3)nc2cc1OCCCN1CCOCC1,–,·,·,·,–,·
CCCC1=NN2C(=N)/C(=C\c3ccc(SCc4ccco4)o3)C(=O)N=C2S1,20µM,13µM,–,3.5µM,28µM,?
CCCCCCCC(=O)CC[C@H]1[C@@H](C/C=C/CCCC(=O)OC(C)C)[C@@H](O)C[C@H]1O,·,·,–,·,·,·
Cc1ccc(CSc2oc(-c3ccco3)nc2S(=O)(=O)c2ccc(Br)cc2)cc1,56.2µM,–,–,–,?,–
c1ccc(-c2nc(-c3cnc4ccccc4n3)cs2)cc1,–,·,·,·,–,·
Oc1cc(NCCc2cccnc2)cc2cccnc12,35µM,·,–,–,–,–
CC(C)(C)OC(=O)N1CC23CC(c4ccc(F)cc4)C(CC2S1(=O)=O)O3 (stereo unspecified),–,·,·,·,–,·
COc1ccc(Br)cc1C1CC(=O)N2CN(Cc3ccccc3)CSC2=C1C#N (stereo unspecified),–,–,–,–,–,?
CCCCN(C(=O)Cn1ncc(Cl)c(Cl)c1=O)c1c(N)n(CC(C)C)c(=O)[nH]c1=O,15.8µM,22.4µM,–,28.2µM,70.8µM,?
O=C(CCC(=O)Nc1ccc(Cl)cc1Cl)N/N=C/c1ccc([N+](=O)[O-])o1,56µM,–,–,–,–,–
O=C(C[n+]1c2ccccc2cc2ccccc21)c1ccc(F)cc1,–,·,·,·,–,·
Cc1c([N+](=O)[O-])cc(N2C(=O)C=CC2=O)cc1[N+](=O)[O-],10µM,·,–,–,?,·
CCCCCN(CCCCC)C(=O)[C@H](CCC(=O)O)NC(=O)[C@H](Cc1ccc(OP(=O)(O)O)cc1)NC(C)=O,·,·,·,·,–[12 µM],–
CCn1c(C)nc2cc(C(=O)N/N=C/c3cccc(O)c3O)ccc21,25.1µM,?,–,–,?,–
CCCCCCCCCCCCCCCC[n+]1ccc(/C=C/c2c[nH]c3ccccc23)c2ccccc21,–,·,·,·,–,·
O=C(O)Cc1ccc(C(=O)CSc2ccccc2)s1,25.1µM,15.8µM,–,20µM,?,–
Cc1ccc(-n2c(SCC(=O)NCc3ccco3)nc3nc4c(cc3c2=O)COC(C)(C)C4)cc1,?,79µM,–,?,–,–
CCOC(=O)c1cc(S(=O)(=O)N2CCN(c3ccccc3OC)CC2)[nH]n1,?,–,–,–,–,–
O=c1cc(-c2ccc(O)c(O)c2)oc2cc(O[C@@H]3O[C@H](CO)[C@@H](O)[C@H](O)[C@H]3O)cc(O)c12,6.3µM,·,–,8.9µM,2.5µM,–
O=C(O)c1cc(S(=O)(=O)O)ccc1O,–,–,–,–,–,–

# Screens as filed in PubChem.
